Measured values: PubChem BioAssay (NCATS)
Inconclusive results are not listed. Calls of active or inactive are those of the source. Calls come from the whole dose curve.

target: Atrial natriuretic peptide receptor 1 (Homo sapiens) (UniProt P16066); assay: Natriuretic polypeptide receptor (hNpr1) antagonism - Pilot screen (AID 1347049); details: hNpr1 cells, antagonist mode cGMP read-out; series mostly up to 57.5 µM; activity change, negative = inhibition: at the top concentration
Procedure: In order to identify small molecular compounds that inhibit the hNpr1 receptor we developed a high-throughput assay to measure inhibition of the guanylate cyclase activity of the receptor. cGMP production was measured using a circular permutated Firefly luciferase (FLuc) enzyme functionally linked to the cGMP binding domain of human phosphodiesterase 5 (GloSensor technology pGS-40F, (Fan, F. et al. 2008). The cGMP-sensor was expressed in human embryonic kidney 293 (HEK-293) cells and FLuc activity was measured after stimulation with hNrp agonist peptide. hNrp agonists activates the receptor's associated guanylyl cyclase (GC) domain producing cGMP which then binds to the GloSensor resulting in FLuc activation, the enzymatic activity of which can be measured as bioluminescence with addition of luciferin substrate.
F. Fan, B. F. Binkowski, B. L. Butler, P. F. Stecha, M. K. Lewis, K. V. Wood, Novel genetically encoded biosensors using firefly luciferase. ACS Chem Biol 3, 346-351 (2008).
This assay was initially piloted by testing with a small diversity library of compounds with known pharmacological activity.
PROTOCOL TABLES (as described by Inglese J, Shamu CE and Guy RK. 2007)
SEQUENCE No. (e.g., 1, 2, 3, etc.); […] (e.g., Cells, Incubation, Reagent, etc.); VALUE and DESCRIPTION.
1. Cells. Seed 1500 HEK293 cGMP-sensor cells expressing hNpr1 per well in 4uL into Greiner 1536-well white/solid bottom high base, tissue culture-treated plates.
2. Incubation. Incubate plated cells at 37C in 5% CO2, 95% RH overnight.
3. Reagent. Add 1uL per well GloSensor reagent from Promega (2% final concentration) or CO2 independent media vehicle control to respective columns of Greiner 1536-well plates.
4. Incubation. Incubate plated cells at room temperature for 2 h, protect from light.
5. Compounds. Library compounds and A-71915 control added at 23 nL per well, transferred by Pin Tool.
6. Incubation. Incubate plated cells for 30 min. at room temperature, protect from light.
7. Detector. GloSensor baseline pre-read luminescence measured using CCD-based camera (Viewlux).
8. Compound. Add 1uL of hNppA peptide to 0.1 nM final concentration to stimulate hNpr1 or CO2 independent media as vehicle control.
9. Incubation. Incubate treated cells at room temperature for 20 min., protect from light.
10. Detector. GloSensor post-hNppA luminescence measured using CCD-based camera (Viewlux).
NOTES (numbers refer to Sequence numbers above)
1. HEK293 cells expressing hNpr1 and GIP/pGS-40F grown to 85-95% confluence (48-72 h) in T175 culture flasks (CO2 independent media supplemented with 10% FBS, 1% Pen/Strep antibiotics and 1 ug/mL puromycin). Trypsinize and harvest cells from T175 culture flasks and filter through 40 um cell strainer. Cells counted with Invitrogen Countess (30,000,000 - 50,000,000 cells/flask). Cells diluted to a final concentration of 375 cells/uL in CO2 independent media and a Millipore multidrop used to dispense 1500 cells per well (4uL/well) into 9 x 1536-well Greiner White/Solid bottom, high base tissue-culture treated (TC) plates and one Aurora 1536-well Black/Clear bottom, low base, TC plate (for visual inspection of cell health throughout the duration of the assay).
2. Cells incubated overnight at ambient temperature, 24 h. at 37C in 95% RH incubator protected from light, covered with metal lid with gas-exchange holes.
3. Prepare GloSensor Reagent (Promega): Reconstitute GloSensor luciferase substrate by adding 8.2mL Hepes buffer to 250mg substrate, mix well, protect from light and stored at -80C. Prepare a fresh 12% GloSensor solution in CO2 independent supplemented plating media (see above). Mix well and store at ambient temperature, protected from light. 1uL 12% GloSensor Luciferase Reagent added (2% final concentration) to respective columns of 9 x 1536-well Greiner plate with BioRaptr, 1uL CO2 independent plating media added to respective columns as vehicle control with BioRaptr.
4. […]
% is set by controls: 0 for no effect and ±100 for the full control effect; potency is the fitted concentration of half-maximal effect.

Sequence of Atrial natriuretic peptide receptor 1 (Homo sapiens) (P16066 whole entry, looked up, the tested form may be a part): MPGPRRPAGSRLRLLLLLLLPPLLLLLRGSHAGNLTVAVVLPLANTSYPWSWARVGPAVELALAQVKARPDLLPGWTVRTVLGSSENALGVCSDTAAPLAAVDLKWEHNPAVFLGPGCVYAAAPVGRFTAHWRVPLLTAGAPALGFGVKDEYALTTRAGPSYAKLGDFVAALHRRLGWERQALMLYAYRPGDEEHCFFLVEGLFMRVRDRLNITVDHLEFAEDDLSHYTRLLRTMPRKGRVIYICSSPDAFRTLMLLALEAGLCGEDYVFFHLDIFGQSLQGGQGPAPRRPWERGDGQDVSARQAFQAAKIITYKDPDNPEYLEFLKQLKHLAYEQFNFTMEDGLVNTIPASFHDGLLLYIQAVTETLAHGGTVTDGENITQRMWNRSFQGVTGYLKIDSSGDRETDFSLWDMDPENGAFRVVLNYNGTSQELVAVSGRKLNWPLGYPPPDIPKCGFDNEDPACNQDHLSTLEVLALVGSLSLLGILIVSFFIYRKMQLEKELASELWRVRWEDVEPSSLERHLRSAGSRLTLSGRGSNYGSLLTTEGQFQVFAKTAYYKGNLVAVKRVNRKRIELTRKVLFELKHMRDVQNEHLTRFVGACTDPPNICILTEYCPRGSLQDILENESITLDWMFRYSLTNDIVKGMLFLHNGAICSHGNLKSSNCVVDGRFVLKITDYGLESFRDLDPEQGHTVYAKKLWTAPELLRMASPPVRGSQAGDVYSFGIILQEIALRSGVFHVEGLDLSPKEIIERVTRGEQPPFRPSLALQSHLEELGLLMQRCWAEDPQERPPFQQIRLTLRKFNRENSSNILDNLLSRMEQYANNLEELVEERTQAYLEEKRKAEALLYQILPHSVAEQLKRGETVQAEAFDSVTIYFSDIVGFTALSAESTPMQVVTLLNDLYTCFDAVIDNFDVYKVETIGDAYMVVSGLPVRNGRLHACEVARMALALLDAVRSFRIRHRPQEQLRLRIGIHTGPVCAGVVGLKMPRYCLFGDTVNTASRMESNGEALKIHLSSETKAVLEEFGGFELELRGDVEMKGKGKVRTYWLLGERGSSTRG

| Compound | activity change, negative = inhibition | Potency |
| --- | --- | --- |
| NC[C@H]1O[C@@H](n2cnc3c(N)ncnc32)[C@H](O)[C@@H]1O | 9.98% (inactive) |  |
| COc1cc2c(CCNC(C)=O)c[nH]c2cc1Cl | -1.66% (inactive) |  |
| NC(=S)c1ccc[n+]([C@@H]2O[C@@H](COP(=O)([O-])OP(=O)(O)OC[C@H]3O[C@@H](n4cnc5c(N)ncnc54)[C@H](OP(=O)(O)O)[C@@H]3O)C(O)C2O)c1 (stereo not given in full) | 5.77% (inactive) |  |
| CN1C2CC(OC(=O)[C@H](CO)c3ccccc3)CC1C1OC12 (stereo not given in full) | 1.03% (inactive) |  |
| NCCCCC(=O)O | 0.609% (inactive) |  |
| c1ccc(-c2ccccn2)nc1 | -2.87% (inactive) |  |
| Nc1nc(Cl)nc2c1ncn2[C@@H]1O[C@H](CO)[C@@H](O)[C@H]1O | 22.3% (inactive) |  |
| O=C(O)c1cc(=O)c2ccccc2[nH]1 | 7.3% (inactive) |  |
| N=C(N)SCCc1ccc(CCSC(=N)N)cc1 | -1.51% (inactive) |  |
| O=P(O)(O)C(Cl)(Cl)P(=O)(O)O | 20.7% (inactive) |  |
| CN1CCc2cc(NC(=O)Nc3cccnc3)ccc21 | -4.1% (inactive) |  |
| Cc1ccc(S(=O)(=O)/C=C/C#N)cc1 | -122% (inactive) |  |
| O=C(O)[C@@H]1C[C@@H](C(=O)O)N1 | 2.77% (inactive) |  |
| Cc1cc(NC2CCCCC2)nc(-n2nc(C)cc2C)n1 | 7.76% (inactive) |  |
| CCNC(=O)[C@H]1O[C@@H](n2cnc3c(N)nc(NCCc4ccc(CCC(=O)O)cc4)nc32)[C@H](O)[C@@H]1O | 17.8% (inactive) |  |
| CC(C)Cc1ccc([C@H](C)C(=O)O)cc1 | 1.09% (inactive) |  |
| N.N.N.N.N.N.N.N.N.N.N.N.N.N.O.O.[Ru+4].[Ru+5].[Ru+5] | -16.9% (inactive) |  |
| Oc1ccccc1O | 11.3% (inactive) |  |
| O=c1[nH]c2cc(Cl)c(Cl)cc2[nH]c1=O | -4.61% (inactive) |  |
| CC(C)(C)c1ccc(S(=O)(=O)/C=C/C#N)cc1 |  | 12 µM (active) |

| Compound | activity change, negative = inhibition | Potency |
| --- | --- | --- |
| CO/S(=N\S(=O)(=O)c1ccc(Cl)cc1)c1ccc([N+](=O)[O-])cc1 (stereo not given) | 14% (inactive) |  |
| CC1(C)CCC=[N+]1[O-] | 14% (inactive) |  |
| O=C(Nc1cccc(C(=O)Nc2ccc(S(=O)(=O)O)c3cc(S(=O)(=O)O)cc(S(=O)(=O)O)c23)c1)Nc1cccc(C(=O)Nc2ccc(S(=O)(=O)O)c3cc(S(=O)(=O)O)cc(S(=O)(=O)O)c23)c1 | -1.29% (inactive) |  |
| CC(=O)/C=C1\C(=O)N(C)c2ccccc21 |  | 16.9 µM (active) |
| N=c1ccn2c(n1)O[C@H]1[C@H](O)[C@@H](CO)O[C@H]12 | 2.95% (inactive) |  |
| Cn1ncc(S(=O)(=O)Cc2ccccc2)c(Br)c1=O | -8.93% (inactive) |  |
| CCN1/C(=C/C(C)=O)Sc2ccc(OC)cc21 | -1.72% (inactive) |  |
| OCC1O[C@H](O)C(Cl)C(O)C1O (stereo not given in full) | 5.97% (inactive) |  |
| Brc1c(Br)c(Br)c2n[nH]nc2c1Br | -13.6% (inactive) |  |
| Fc1ccc(C(OCCCc2cnc[nH]2)c2ccc(F)cc2)cc1 | -2.55% (inactive) |  |
| O=C(O)c1cc([N+](=O)[O-])ccc1NCCCc1ccccc1 | -16.9% (inactive) |  |
| N#C/C(=C\c1ccc(O)c(O)c1)C(=O)NCc1ccccc1 | -0.597% (inactive) |  |
| Cn1c(=O)c2[nH]c(-c3ccccc3)nc2n(C)c1=O | 13.9% (inactive) |  |
| NC(=O)C1=CN(C2OC(COP(=O)(O)OP(=O)(O)OC[C@H]3O[C@@H](n4cnc5c(N)ncnc54)[C@H](OP(=O)(O)O)[C@@H]3O)C(O)C2O)C=CC1 (stereo not given in full) | 11% (inactive) |  |
| COc1ccccc1CNCCCCCCNCCCCCCCCNCCCCCCNCc1ccccc1OC | -1.91% (inactive) |  |
| Nc1nc(Cl)nc2c1ncn2[C@@H]1O[C@H](COP(=O)(O)OP(=O)(O)OP(=O)(O)O)[C@@H](O)[C@H]1O | 8.16% (inactive) |  |
| O=C(O)CNC(=O)C(CS)Cc1ccccc1 (stereo not given) | 5.34% (inactive) |  |
| COc1cc(C(O)CO)ccc1OS(=O)(=O)O (stereo not given) | 5.41% (inactive) |  |
| CN(C)c1nc2c(Br)c(Br)c(Br)c(Br)c2[nH]1 | -3.87% (inactive) |  |
| Cc1nc2sccn2c(=O)c1CCN1CCC(=C(c2ccccc2)c2ccc(F)cc2)CC1 | 0.443% (inactive) |  |
